Data reported in PubChem BioAssay AID1224904 (Broad Institute, 2016).
The whole screen tested about 37,000 compounds, of which about 290 (0.78%) were called active. Inconclusive results (about 10%) are left out.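 Rule for the calls: active = mean inhibition of at least 10% in the main channel, exceeding the control channel by a set limit; inconclusive = inhibition of 10% or more but channel gap under a set limit; inactive = mean inhibition below 10%.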 The full list was thinned out, with actives kept by preference.

Assay: DUX4 transcriptional activity inhibition in cells – 293T cells, Gaussia and Italica luciferase, primary screen (AID 1224904);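 for activity change, negative = inhibition: 0% = median of neutral control wells and -100% = median of positive control wells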
Details: 293T-iDUX4 ZSCAN4-Gaussia luciferase reporter, 24 h, stronger effect = lower value, concentration not given here; for Gaussia minus Italica difference: measured here: selective DUX4 reporter inhibition
[1] = measured here: Italica tet-on control reporter

SMILES	activity change, negative = inhibition	activity change, negative = inhibition [1] [%]	Gaussia minus Italica difference [%]
CCCNC(=O)N1C[C@@H](O)COC[C@@H]2O[C@H](CC(=O)N3CCN(C)CC3)CC[C@H]21	1.94% (inactive)	0.769	1.17
COc1ccc(NC(=O)N2C[C@H](O)COC[C@@H]3O[C@@H](CC(=O)NCc4ccccc4OC)CC[C@H]32)cc1	2.52% (inactive)	3.01	-0.496
O=C(C[C@@H]1CC[C@@H]2[C@H](COC[C@H](O)CN2Cc2cccc(F)c2)O1)NCc1ccncc1	6.79% (inactive)	-2.25	9.04
C[C@@H]1CCCCO[C@H](CN(C)Cc2ccc(C(=O)Nc3ccccc3N)cc2)[C@H](C)CN([C@H](C)CO)C(=O)c2cc(N(C)C)ccc2O1	1.16% (inactive)	0.261	0.898
CCC(=O)N1CCC2(CC1)CN(Cc1cccc(Cl)c1)[C@@H](CO)c1c2c2ccc(OC)cc2n1C	-5.44% (inactive)	-3.43	-2.02
Cc1ccccc1-c1ccc([C@H]2[C@H](CO)N3C(=O)CN(C(=O)c4cccnc4)C[C@@H]23)cc1	6.89% (inactive)	11.7	-4.8
CN1[C@@H]2c3ccc(-c4ccc(F)cc4)c(=O)n3C[C@H]1[C@H](CO)[C@H]2C(=O)NC1CCC1	6.4% (inactive)	-1.88	8.27
COCC(=O)N1[C@@H](CO)[C@H](c2ccccc2)C12CN(C(=O)NC1CCCCC1)C2	12.7% (inactive)	4.2	8.54
O=C(CC1CC1)Nc1ccc2c(c1)[C@@H]1C[C@@H](CC(=O)NC3CCCCC3)O[C@H](CO)[C@@H]1O2	5.02% (inactive)	5.44	-0.425
CS(=O)(=O)N1CCCCN2[C@H](CO)[C@H](c3ccc(-c4cccc(C#N)c4)cc3)[C@H]2C1	1.86% (inactive)	-1.58	3.44
Cc1cc(C(=O)Nc2ccc3c(c2)C(=O)N(C)[C@H]2CC[C@H](CC(=O)NCC(F)(F)F)O[C@@H]2CO3)no1	-3.18% (inactive)	1.49	-4.67
COc1cccc(-c2ccc([C@@H]3[C@@H](CO)N(C(=O)c4ccccn4)[C@H]3C#N)cc2)c1	5.81% (inactive)	-1.92	7.74
CC(C)NC(=O)N1[C@H](CO)[C@H](c2ccccc2)C12CN(C(=O)Cc1cccnc1)C2	1.09% (inactive)	5.85	-4.76
CCCNC(=O)[C@@H]1[C@@H](CO)[C@@H]2Cn3c(ccc(C4=CCCCC4)c3=O)[C@H]1N2CCC	0.23% (inactive)	-0.339	0.57
COc1cccc(C#Cc2ccc3c(c2)[C@@H]2[C@@H](CCN2S(=O)(=O)c2ccc(C)cc2)[C@@H](CO)N3)c1	8.73% (inactive)	11.9	-3.21
COc1ccc(NC(=O)N(C)C[C@@H]2OCc3cn(nn3)CCCC(=O)N([C@H](C)CO)C[C@H]2C)c(OC)c1	-6.81% (inactive)	4.76	-11.6
CCC(=O)N1CC2(C1)[C@@H](c1ccccc1)[C@H](CO)N2CC1CCOCC1	-0.159% (inactive)	8.93	-9.09
CCCNC(=O)N(C)C[C@H]1Oc2ncc(-c3ccc(C(=O)N(C)C)cc3)cc2C(=O)N([C@@H](C)CO)C[C@@H]1C	-0.44% (inactive)	5.7	-6.14

SMILES	activity change, negative = inhibition	activity change, negative = inhibition [1] [%]	Gaussia minus Italica difference [%]
O=C(NCC(F)(F)F)[C@H]1[C@H](CO)[C@H]2Cn3c(ccc(-c4ccncc4)c3=O)[C@H]2N1Cc1ccncc1	5.89% (inactive)	-1.87	7.77
N#C[C@@H]1N[C@@H](CO)[C@@H]1c1ccc(C#Cc2ccccc2F)cc1	0.819% (inactive)	0.652	0.167
COc1ccc2c3c(n(C)c2c1)[C@@H](CO)N(C(=O)C1CC1)CC31CN(C(=O)C2CCOCC2)C1	9.17% (inactive)	2.05	7.12
CCC(=O)N1C[C@@H](C)[C@H](OC)CN(C)C(=O)c2cc(NC(=O)c3cc(C)on3)ccc2OC[C@@H]1C	-1.43% (inactive)	2.42	-3.85
O=C(C[C@@H]1CC[C@@H]2[C@H](COC[C@H](O)CN2CC2CCOCC2)O1)NCC1CCCCC1	3.21% (inactive)	11.5	-8.33
CNC[C@H]1Oc2ncc(C#Cc3ccccc3F)cc2C(=O)N([C@H](C)CO)C[C@H]1C	-2.73% (inactive)	-1.01	-1.72
O=C(NCC1CC1)[C@@H]1[C@@H](CO)[C@@H]2Cn3c(ccc(-c4ccncc4)c3=O)[C@@H]2N1Cc1cocn1	-0.331% (inactive)	-1.44	1.11
C[C@@H](NC(=O)C[C@H]1CC[C@@H](NC(=O)Cc2ccccn2)[C@@H](CO)O1)c1ccccc1	14.3% (inactive)	1.74	12.6
C[C@H](NC(=O)C[C@H]1C=C[C@H](NS(=O)(=O)c2cccc(F)c2)[C@@H](CO)O1)c1ccccc1	2.8% (inactive)	1.12	1.67
O=C(C[C@H]1CC[C@@H]2[C@H](COC[C@H](O)CN2S(=O)(=O)c2ccccc2)O1)N1CCOCC1	7.87% (inactive)	8.06	-0.196
O=C(Cc1ccccc1)N1C[C@H]2[C@@H](c3ccccc31)[C@H](CO)N2C(=O)C1CCOCC1	-0.397% (inactive)	-3.56	3.16
COc1ccccc1C#Cc1ccc([C@H]2[C@H](CO)N3CCCCN(C(=O)C4CCC4)C[C@@H]23)cc1	-36.1% (active)	-8.62	-27.4
C[C@@H]1CN([C@@H](C)CO)C(=O)c2c(c3ccccc3n2C)-c2ccccc2CO[C@@H]1CN(C)Cc1cccc(C(=O)O)c1	7.37% (inactive)	5	2.36
CO[C@@H](CN(C)C(=O)Nc1ccc(F)cc1)[C@H](C)CN(Cc1ccccc1Cl)[C@@H](C)CO	1.39% (inactive)	-1.3	2.69
C[C@H](O)C#Cc1ccc([C@@H]2[C@H](CO)N3CCCCN(CC4CC4)C[C@@H]23)cc1	4.25% (inactive)	9.01	-4.76
C[C@H](CO)N1C[C@H](C)[C@H](CN(C)C(=O)CCN(C)C)OCc2ccccc2-c2c(n(C)c3ccccc23)C1=O	0.0892% (inactive)	6.32	-6.23
O=C1N[C@H](c2ccccc2)COCc2cn(nn2)CC[C@@H]1Cc1ccc(Cl)cc1	-6.57% (inactive)	-14.5	7.94
